The values that follow come from PubChem BioAssay AID463173 (ICCB-Longwood Screening Facility, Harvard Medical School, 2010).

Hit rate of the full screen: of about 52,000 compounds, about 4,300 (8.3%) were called active. Rule as the data show it: active = survival mostly below about 52% (no sharp cut-off); inactive = mostly above about 56%. Many of the other results were omitted from the sample, so actives are more common in it than they were.

The subject of this experiment is DeltatarO mutant. Description: growth inhibition of S. aureus wild type versus tarO mutant, primary screen, teichoic acid synthesis inhibitors, RN4220, OD600 (AID 463173). The following applies: OD600, 18 h, active compounds read low, screened at 18.75 µg/mL (by protocol).
On to `COc1ccc(C(C(=O)NCc2cccs2)N(Cc2ccco2)C(=O)Cn2nnc(-c3cccs3)n2)cc1` (centres undefined), for which the survival was 93% (inactive). With `COc1ccccc1NC(=O)CSc1nc(-c2ccc(C(C)(C)C)cc2)c(C#N)c(=O)[nH]1`, the survival was 52% (inactive). In the case of `C/C=N/NC(=O)CSc1nc2ccccc2s1`, the survival is 96% (inactive). The value for `CC(=O)N1CCCc2cc(S(=O)(=O)N3CCC(C(=O)NCCC(C)C)CC3)ccc21` was 91% (inactive); that for `CCOc1ccc(NC(=O)CN2C(=O)COc3ccc(S(=O)(=O)NC4CCCC4)cc32)cc1` was 73% (inactive); that for `Cc1coc2c(C)c3oc(=O)c(CCC(=O)NCCc4ccccc4F)c(C)c3cc12` was 57% (inactive). For `CCc1ccccc1NC(=O)Nc1cc(C(=O)NCc2ccc(C)cc2)ccc1N1CCCC1`, the survival was 113% (inactive). Then `CCOc1ccc(S(=O)(=O)N(CC(=O)NCc2ccccc2OC)c2ccccc2)cc1`, with 37% (active).

As to `Cc1ccc(CNC(=O)c2cc3c(s2)-c2c(C)cccc2OC3)cc1`, the survival was 68% (inactive). The value for `CC1CCN(S(=O)(=O)c2ccc3c(c2)CCN3)CC1` was 102% (inactive); that for `Cc1ccc(Cl)cc1N1CCN(C(=O)c2cn(C)c3ccc(S(=O)(=O)N4CCCC4)cc3c2=O)CC1` was 124% (inactive); that for `Cc1ccc(NC(=O)Cc2coc3ccc(C(C)C)cc23)cc1Cl` was 37% (active). The value for `Cc1cccc(N2CCN(C(=O)Cn3ncc4c5ccccc5n(C)c4c3=O)CC2)c1C` was 73% (inactive). Then `C=CCNC(=O)CN1CCC(n2c(C)nc3cc(C(F)(F)F)ccc32)CC1`, with 95% (inactive); and `COc1ccccc1CNS(=O)(=O)c1cc(-c2cc(C)no2)ccc1C`, with 102% (inactive). In the case of `COC(=O)c1ccc(Cn2nnc3sc4c(c3c2=O)CCC(C)C4)cc1` (centres undefined), the survival was 79% (inactive).

As to `CCc1ccccc1Nc1sc(C(=O)c2cccc(OC)c2)c(N)c1S(=O)(=O)c1ccccc1`, the survival was 72% (inactive). As to `O=C(CSc1ncc(-c2ccccc2)[nH]1)Nc1ccccc1`, the survival is 64% (inactive).

Take `Nc1n[nH]c2c1C1(CCCC1)Cc1ccccc1-2`: the survival is 100% (inactive). For the molecule `COc1ccc(C)cc1Nc1nc(-c2cccc(Cl)c2)c2c(n1)-c1ccccc1OC2`, the survival is 68% (inactive). Then `CCOc1ccc(CNS(=O)(=O)c2ccc3c(c2)CCCN3C(C)=O)cc1`, with 93% (inactive); and `COc1cc(C2c3c(-c4cc(C)ccc4O)n[nH]c3C(=O)N2Cc2ccco2)cc(OC)c1OC` (centres undefined), with 66% (inactive); and `CCn1c(C(=O)N2CCC(C(=O)NCCc3ccc(C)cc3)CC2)cc2sccc21`, with 58% (inactive). For `O=C(Cn1c2ncccc2c(=O)n1-c1ccccc1)NCc1ccccc1Cl`, the survival was 68% (inactive).

Turning to `Cc1ccc(C)c(N2CCN(Cc3nnc(-c4ccccc4)o3)CC2)c1`, the survival is 91% (inactive). The value for `Cc1ccc(NC(=O)c2nc[nH]c2C(=O)N2CCCCC2)c(C(=O)c2ccccc2)c1` was 82% (inactive); that for `CC(C)Oc1ccc(CNC(=O)C2=Cc3ccccc3OC2)cc1` was 67% (inactive). For the molecule `COc1ccccc1CNc1nc2ccccc2c2nc(-c3cccc(C)c3)nn12`, the survival is 24% (active). Then `O=c1c2oc3ccccc3c2n(Cc2ccccc2Cl)c(=O)n1Cc1ccc2c(c1)OCO2`, with 65% (inactive). The value for `CCOC(=O)c1c(N)sc2c(OC)c(Br)ccc12` was 1% (active).

For the molecule `COc1ccccc1Oc1nc2c(c(=O)n(C)c(=O)n2C)n1Cc1cccc(Br)c1`, the survival was 40% (active).

For `Cc1nc2sccn2c(=O)c1S(=O)(=O)Nc1ccc(N2CCOCC2)cc1`, the survival is 62% (inactive). The value for `O=C(NCc1cccs1)c1ccc2c(c1)sc1nc(-c3ccccc3)cn12` was 82% (inactive); that for `Cn1c(C(=O)NCc2ccc(F)cc2)cc2cc(S(=O)(=O)N3CCCCC3)ccc21` was 126% (inactive); that for `Cc1ccccc1Nc1nn2c(=O)c3ccc(C(=O)NCc4cccs4)cc3nc2s1` was 72% (inactive). Take `CCOc1ccc(N(CC(=O)Nc2ccccc2CC)S(=O)(=O)c2c(C)noc2C)cc1`: the survival was 79% (inactive).

`COc1ccc(NC(=O)Cn2c(=O)n(Cc3ccccc3)c(=O)c3oc4ccccc4c32)cc1Cl`: the survival is 85% (inactive). Consider `CCc1nn(CCCC(=O)NCc2ccccc2OC)c(=O)c2cc3occc3n12`, for which the survival is 84% (inactive). Then `CC(C)(C)C1CCc2c(sc(NC(=O)c3ccccc3F)c2C(=O)N2CCCCC2)C1` (centres undefined), with -5% (active). With `CCOC(=O)c1c(NC(=O)c2nc(SCC)ncc2Cl)sc(C(C)=O)c1C`, the survival is 75% (inactive). Then `O=C(Nc1nnc(S(=O)(=O)N2CCCCCC2)s1)c1ccccc1`, with 38% (active); and `COc1cc(/C=C/c2nc3cc(Cl)ccc3c(=O)n2-c2cccc(C(F)(F)F)c2)cc(OC)c1OC`, with 96% (inactive); and `COC(=O)c1cc2oc3ccccc3c2n1Cc1ccc(Cl)cc1`, with 76% (inactive). With `O=C(Cn1ccc2cc(S(=O)(=O)N3CCCCCC3)ccc21)NCCc1ccccc1Cl`, the survival was 88% (inactive).

As to `Cc1ccc(Cn2nc(C)c(NC(=O)c3cc(-c4ccc(F)cc4)on3)c2C)cc1`, the survival is 61% (inactive). Then `Cc1ccc(-n2nc(C)c3c(C(=O)NCCc4ccc(S(N)(=O)=O)cc4)cc(C)nc32)cc1`, with 118% (inactive). As to `CCCCN1C(=O)C(O)(c2c(C)[nH]c3ccccc23)c2cc(Br)ccc21` (centres undefined), the survival is 27% (active). Then `CCN1CCN(c2cc(C)c3cc(NC(=O)c4cc(OC)c(OC)c(OC)c4)ccc3n2)CC1`, with 78% (inactive); and `Cc1ccc2nc(CSc3nnc(NC(=O)c4ccc(C(C)(C)C)cc4)s3)cc(=O)n2c1`, with 81% (inactive).

As for `Cc1ccc(N(C)C(=O)c2sc3nc4n(c(=O)c3c2C)CCCC4)cc1C`, the survival was 64% (inactive). The value for `Cc1ccc(CCNC(=O)CCCn2c(=O)c3ccccc3n(Cc3ccccc3C)c2=O)cc1` was 88% (inactive).

Turning to `COC(=O)c1sccc1S(=O)(=O)N(CC(=O)Nc1cc(F)ccc1F)c1ccc(C)c(C)c1`, the survival was 128% (inactive). The value for `CCOc1ccccc1CNC(=O)c1cnc2sc(N3CCOCC3)nn2c1=O` was 67% (inactive); that for `Cc1ccc(C(=O)Nc2ccc(C(=O)OCc3cc(=O)n4ccsc4n3)cc2)cc1` was 72% (inactive). As to `CC(=O)c1ccc(N2CCN(S(=O)(=O)c3ccc4[nH]c5c(c4c3)CCCC5)CC2)cc1`, the survival was 64% (inactive). Then `CC(C)Oc1ccc(C(=O)N(Cc2ccco2)Cc2cccs2)cc1`, with 36% (active); and `Cc1ccc(-c2nc3c(cnn3-c3ccccc3)c(=O)n2-c2cccc(Cl)c2)cc1`, with 33% (active); and `O=C(NCc1ccco1)C(c1ccccc1)N(CCc1ccccc1)C(=O)Cn1nnc2ccccc21` (centres undefined), with 99% (inactive). Take `Cc1cc(=O)c2cc(C(=O)Nc3ccccc3C)ccc2[nH]1`: the survival was 84% (inactive).

For `CCSc1nnc2n(-c3ccccc3)c(=O)c3c4c(sc3n12)CCCC4`, the survival was 95% (inactive). Then `COc1ccc(-c2nc(CSCC(=O)NCCc3ccccc3)c(C)o2)cc1`, with 86% (inactive); and `CCn1c(SCC(=O)Nc2cc(Cl)ccc2OC)nc2c([nH]c3ccccc32)c1=O`, with 101% (inactive); and `O=S(=O)(c1ccccc1)N1CCCC(c2nc(-c3cccs3)no2)C1` (centres undefined), with 67% (inactive). As for `Cc1cccc(C)c1NC(=O)CN1C(=O)c2ccccc2Sc2ncccc21`, the survival was 88% (inactive). Then `CCc1ccc(CN(Cc2ccco2)c2cnc(S(C)(=O)=O)nc2C(=O)Nc2c(C)cccc2C)cc1`, with 36% (active); and `COc1ccc(-c2onc(C)c2C)cc1S(=O)(=O)NC1CCCCC1`, with 72% (inactive). Then `Cc1ccc(-c2noc(-c3ccc(N4CCC(C)CC4)c([N+](=O)[O-])c3)n2)cc1`, with 85% (inactive); and `CC1=C(C(=O)Nc2ccc(C)cc2C)C(c2ccccc2)n2ncc(C(=O)Nc3ccccc3)c2N1` (centres undefined), with 58% (inactive). Then `O=S(=O)(Nc1ccc(-c2ccc(N3CCCCC3)nn2)cc1)c1ccc(OC(F)(F)F)cc1`, with 82% (inactive); and `COc1ccc(Nc2oc(-c3ccc(COc4cccc(C)c4)o3)nc2C#N)cc1`, with 109% (inactive); and `CN(C)CCN(Cc1ccccc1)S(=O)(=O)c1ccc2[nH]c(=O)ccc2c1`, with 95% (inactive).

Take `Cc1cc2c(cc1C)-n1c(-c3ccccc3)c3c(=O)n(C)c(=O)n(C)c3c1C(c1ccco1)N2` (centres undefined): the survival was 80% (inactive). With `O=C(NCCc1ccc(Cl)cc1)c1ccc(Cn2c(=O)c3cccn3c3cccnc32)cc1`, the survival is 43% (active). As to `CSc1ccc(CCNC(=O)CCn2c(=O)c3cccn3c3ccc(F)cc32)cc1`, the survival was 48% (inactive).

Turning to `COCCNC(=O)c1ccc(-n2c(-c3ccccc3)cc3c2CCCCC3)cc1`, the survival is 110% (inactive). The value for `FC(F)(F)COc1nc(OCC(F)(F)F)nc(OCC(F)(F)F)n1` was 74% (inactive); that for `O=c1[nH]c(SCc2cccc(Cl)c2)nc2c1CCC2` was 85% (inactive). The value for `CNC(=O)C1CCC(Cn2c(=O)c3sccc3n(CC(=O)Nc3ccc(C)c(C)c3)c2=O)CC1` (centres undefined) was 70% (inactive). For the molecule `CCOc1ccc(CCNC(=O)CCc2c(C)nc3cc(-c4ccccc4OC)nn3c2C)cc1`, the survival is 50% (active).

As to `Cc1ccc(CNC(=O)c2sc3nc4n(c(=O)c3c2C)CCCCC4)cc1`, the survival was 53% (active). Turning to `Cn1c(NCc2cccc(Cl)c2)nc2ccccc21`, the survival is 104% (inactive). Regarding `O=C(O)c1cc(N2C(=O)C3CC=CCC3C2=O)ccc1NCc1cccnc1` (centres undefined), the survival was 90% (inactive). For `CC(C)c1ccc(NC(=O)C2CCCN(S(=O)(=O)c3cccc4cccnc34)C2)cc1` (centres undefined), the survival was 71% (inactive). For the molecule `CC(=O)N1CCc2cc(S(=O)(=O)C(C)CC(=O)Nc3ccc(Br)c(C)c3)ccc21` (centres undefined), the survival is -5% (active).

For `CCOC(=O)C1CCCN(C(=O)c2ccc3c(c2)N(Cc2cccc(Cl)c2)C(=O)c2ccccc2S3(=O)=O)C1` (centres undefined), the survival was 64% (inactive). Then `O=C1CC2CCC(CN1)N2S(=O)(=O)c1ccc(C(=O)O)cc1` (centres undefined), with 93% (inactive); and `Cc1cc2nc(-c3ccc(OCc4ccccc4)cc3)cc(C(F)(F)F)n2n1`, with 79% (inactive). The value for `Cc1ccccc1OCc1ccc(-c2nc(C#N)c(NCCCN(C)C)o2)o1` was 59% (inactive); that for `Cn1c(SCC(N)=O)nc2c([nH]c3ccccc32)c1=O` was 88% (inactive). On to `CC(C)CCOc1ccc(Oc2nc(N(C)C)nc(N(C)C)n2)nn1`, for which the survival is 62% (inactive). Then `Cc1ccc(NC(=O)Cn2c(=O)ccc3cc(S(=O)(=O)N4CCC(C)CC4)ccc32)cc1C`, with 71% (inactive). Then `CC(C)(C)C1CCc2c(sc(NC(=O)CCC(=O)O)c2C(=O)Nc2ccccc2C(F)(F)F)C1` (centres undefined), with -6% (active); and `CC(=O)N1CCc2cc(S(=O)(=O)NC(CC(C)C)C(=O)Nc3ccc(C(C)C)cc3)ccc21` (centres undefined), with 61% (inactive); and `Cc1cc(-c2nc3ncccc3o2)ccc1NC(=O)COc1ccc(C(C)(C)C)cc1`, with 32% (active).

Take `COc1cc([N+](=O)[O-])ccc1NC(=O)N1CCC2(CC1)Nc1cc(F)ccc1-n1cccc12`: the survival was 46% (active). Then `COc1cc(Cn2c(=O)sc3ccccc32)ccc1OC(C)C`, with 40% (active); and `CC(=O)N1C(Nc2ccc(C)cc2)CCN1c1ccccc1` (centres undefined), with 81% (inactive); and `COC(=O)c1cccnc1-n1c(=O)c2cccnc2n(CC(=O)Nc2c(C)cc(C)cc2C)c1=O`, with 82% (inactive). Then `CCN(c1ccccc1)S(=O)(=O)c1nnc(NC(=O)c2ccccc2OC)s1`, with 47% (inactive).
